Experimental data published in the supplement of paper PMC11732987, “Enantioselective OTUD7B fragment discovery through chemoproteomics screening and high-throughput optimisation” (Communications Chemistry, 2025).

Tests used:
Experiment in all cases: log2 ratio of Biotin-Ahx-Ub-VS probe labelling (fragment/DMSO); higher = less target engagement (more negative = stronger competition), active = hit call of the paper (q ≤ 0.05, log2 ratio ≤ -1)
Details in all cases: compound concentration: 200 uM; treatment time: 3 h
USP34 = USP34 (UniProt Q70CQ2)
USP34, sequence (Q70CQ2 whole entry, the tested form may be a part): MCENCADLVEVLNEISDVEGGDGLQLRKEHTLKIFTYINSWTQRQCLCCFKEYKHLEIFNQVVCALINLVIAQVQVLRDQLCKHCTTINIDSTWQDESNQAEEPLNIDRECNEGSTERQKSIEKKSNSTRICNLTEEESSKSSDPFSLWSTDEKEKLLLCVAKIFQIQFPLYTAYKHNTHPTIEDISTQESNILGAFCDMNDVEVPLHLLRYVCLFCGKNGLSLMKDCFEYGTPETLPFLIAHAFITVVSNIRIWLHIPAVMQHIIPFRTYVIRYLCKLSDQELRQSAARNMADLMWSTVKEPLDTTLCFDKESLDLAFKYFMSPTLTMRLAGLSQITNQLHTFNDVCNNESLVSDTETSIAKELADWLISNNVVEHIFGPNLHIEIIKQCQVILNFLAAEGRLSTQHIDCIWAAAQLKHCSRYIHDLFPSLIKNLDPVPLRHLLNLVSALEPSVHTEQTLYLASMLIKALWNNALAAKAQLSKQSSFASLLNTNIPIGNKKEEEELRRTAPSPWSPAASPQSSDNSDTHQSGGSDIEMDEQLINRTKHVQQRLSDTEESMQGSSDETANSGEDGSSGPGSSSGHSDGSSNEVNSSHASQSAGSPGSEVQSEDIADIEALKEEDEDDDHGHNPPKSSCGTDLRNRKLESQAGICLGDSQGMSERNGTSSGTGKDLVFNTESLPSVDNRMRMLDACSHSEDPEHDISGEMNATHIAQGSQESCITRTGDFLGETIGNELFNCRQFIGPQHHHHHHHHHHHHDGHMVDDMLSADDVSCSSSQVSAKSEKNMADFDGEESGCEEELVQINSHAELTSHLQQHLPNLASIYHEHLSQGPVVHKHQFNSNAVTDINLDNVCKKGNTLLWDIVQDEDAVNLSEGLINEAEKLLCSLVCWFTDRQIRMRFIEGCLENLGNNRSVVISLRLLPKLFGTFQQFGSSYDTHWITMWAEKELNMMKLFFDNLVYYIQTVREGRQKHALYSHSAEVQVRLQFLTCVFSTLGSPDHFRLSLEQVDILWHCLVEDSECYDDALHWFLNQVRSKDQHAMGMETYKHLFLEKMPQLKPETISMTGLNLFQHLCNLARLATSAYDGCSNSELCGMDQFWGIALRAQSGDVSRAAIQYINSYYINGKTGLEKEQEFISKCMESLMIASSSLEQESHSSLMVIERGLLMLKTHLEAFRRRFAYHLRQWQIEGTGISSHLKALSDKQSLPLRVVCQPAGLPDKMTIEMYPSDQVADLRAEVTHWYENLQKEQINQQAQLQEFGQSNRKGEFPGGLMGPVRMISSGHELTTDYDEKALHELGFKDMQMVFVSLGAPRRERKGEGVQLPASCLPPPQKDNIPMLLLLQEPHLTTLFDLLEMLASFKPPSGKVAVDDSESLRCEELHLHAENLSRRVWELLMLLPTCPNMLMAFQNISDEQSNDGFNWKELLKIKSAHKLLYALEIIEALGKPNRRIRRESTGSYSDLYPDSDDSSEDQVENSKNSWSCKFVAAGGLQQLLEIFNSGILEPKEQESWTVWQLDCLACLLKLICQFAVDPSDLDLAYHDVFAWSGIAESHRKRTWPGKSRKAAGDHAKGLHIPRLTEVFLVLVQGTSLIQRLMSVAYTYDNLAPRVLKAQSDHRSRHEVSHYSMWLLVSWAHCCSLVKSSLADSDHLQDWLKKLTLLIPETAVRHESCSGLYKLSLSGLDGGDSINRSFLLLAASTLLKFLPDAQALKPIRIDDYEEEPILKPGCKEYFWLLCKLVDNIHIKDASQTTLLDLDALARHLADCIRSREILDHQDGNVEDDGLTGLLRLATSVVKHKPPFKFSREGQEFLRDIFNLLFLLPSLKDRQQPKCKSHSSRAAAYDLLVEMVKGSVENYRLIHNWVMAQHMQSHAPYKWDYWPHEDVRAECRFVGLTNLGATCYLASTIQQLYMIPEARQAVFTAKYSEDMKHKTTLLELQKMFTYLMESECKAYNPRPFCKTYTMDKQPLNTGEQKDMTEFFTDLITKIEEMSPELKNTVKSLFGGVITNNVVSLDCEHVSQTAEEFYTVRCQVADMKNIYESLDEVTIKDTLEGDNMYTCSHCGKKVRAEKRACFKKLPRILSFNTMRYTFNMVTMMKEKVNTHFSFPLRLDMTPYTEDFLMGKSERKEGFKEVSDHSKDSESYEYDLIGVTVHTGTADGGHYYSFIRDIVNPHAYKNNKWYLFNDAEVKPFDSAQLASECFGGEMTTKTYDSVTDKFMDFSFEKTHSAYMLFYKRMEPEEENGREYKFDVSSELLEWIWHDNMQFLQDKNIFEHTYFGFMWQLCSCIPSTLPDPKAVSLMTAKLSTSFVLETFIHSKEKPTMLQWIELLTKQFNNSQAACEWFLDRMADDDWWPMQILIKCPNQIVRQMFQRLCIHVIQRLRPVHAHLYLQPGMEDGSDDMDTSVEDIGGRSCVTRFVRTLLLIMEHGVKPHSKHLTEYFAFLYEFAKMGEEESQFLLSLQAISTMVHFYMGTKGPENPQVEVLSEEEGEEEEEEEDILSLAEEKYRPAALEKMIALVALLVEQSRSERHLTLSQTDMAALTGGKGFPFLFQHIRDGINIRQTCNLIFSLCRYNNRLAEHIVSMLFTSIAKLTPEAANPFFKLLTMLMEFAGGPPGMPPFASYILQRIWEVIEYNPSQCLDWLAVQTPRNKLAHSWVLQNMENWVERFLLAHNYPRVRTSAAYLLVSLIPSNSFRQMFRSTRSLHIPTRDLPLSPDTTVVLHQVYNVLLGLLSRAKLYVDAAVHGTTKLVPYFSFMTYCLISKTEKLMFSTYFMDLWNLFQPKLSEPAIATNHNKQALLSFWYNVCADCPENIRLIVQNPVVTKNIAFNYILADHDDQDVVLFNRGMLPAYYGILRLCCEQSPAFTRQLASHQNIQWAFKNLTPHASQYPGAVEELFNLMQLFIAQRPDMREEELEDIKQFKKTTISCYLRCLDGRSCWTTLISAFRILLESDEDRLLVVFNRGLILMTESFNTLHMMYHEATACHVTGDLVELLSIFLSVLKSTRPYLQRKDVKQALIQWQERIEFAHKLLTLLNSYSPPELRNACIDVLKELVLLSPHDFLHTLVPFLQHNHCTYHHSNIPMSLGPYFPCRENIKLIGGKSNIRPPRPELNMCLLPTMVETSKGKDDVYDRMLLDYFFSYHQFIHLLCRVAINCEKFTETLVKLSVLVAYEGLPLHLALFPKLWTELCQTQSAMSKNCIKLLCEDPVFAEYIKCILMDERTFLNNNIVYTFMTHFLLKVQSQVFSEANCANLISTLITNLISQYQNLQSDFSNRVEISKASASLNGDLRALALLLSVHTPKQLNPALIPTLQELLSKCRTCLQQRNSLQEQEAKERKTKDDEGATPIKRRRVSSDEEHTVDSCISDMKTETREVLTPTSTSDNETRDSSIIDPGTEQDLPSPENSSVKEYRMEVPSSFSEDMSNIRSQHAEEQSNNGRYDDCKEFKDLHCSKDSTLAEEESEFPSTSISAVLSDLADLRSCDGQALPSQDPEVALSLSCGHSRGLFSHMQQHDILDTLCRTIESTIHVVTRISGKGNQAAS
Summary of the method: (§1)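 HEK293T lysate, 495 µg per sample in Tris/CHAPS/IGEPAL buffer with protease inhibitors, was treated in triplicate with fragment at 200 µM or vehicle for 3 h and then with Biotin-Ahx-Ub-VS at 0.5 µM final for 1 h. Labelled DUBs were NeutrAvidin-enriched, digested with LysC and trypsin, and run by diaPASEF LC-MS/MS. Spectronaut label-free quantities were global-median-normalised, and values are average log2 fragment/vehicle ratios by unpaired t-test on proteins with ≥2 unique peptides.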

USP36 = target: T1, USP36 (UniProt Q9P275)
T1 sequence (whole entry): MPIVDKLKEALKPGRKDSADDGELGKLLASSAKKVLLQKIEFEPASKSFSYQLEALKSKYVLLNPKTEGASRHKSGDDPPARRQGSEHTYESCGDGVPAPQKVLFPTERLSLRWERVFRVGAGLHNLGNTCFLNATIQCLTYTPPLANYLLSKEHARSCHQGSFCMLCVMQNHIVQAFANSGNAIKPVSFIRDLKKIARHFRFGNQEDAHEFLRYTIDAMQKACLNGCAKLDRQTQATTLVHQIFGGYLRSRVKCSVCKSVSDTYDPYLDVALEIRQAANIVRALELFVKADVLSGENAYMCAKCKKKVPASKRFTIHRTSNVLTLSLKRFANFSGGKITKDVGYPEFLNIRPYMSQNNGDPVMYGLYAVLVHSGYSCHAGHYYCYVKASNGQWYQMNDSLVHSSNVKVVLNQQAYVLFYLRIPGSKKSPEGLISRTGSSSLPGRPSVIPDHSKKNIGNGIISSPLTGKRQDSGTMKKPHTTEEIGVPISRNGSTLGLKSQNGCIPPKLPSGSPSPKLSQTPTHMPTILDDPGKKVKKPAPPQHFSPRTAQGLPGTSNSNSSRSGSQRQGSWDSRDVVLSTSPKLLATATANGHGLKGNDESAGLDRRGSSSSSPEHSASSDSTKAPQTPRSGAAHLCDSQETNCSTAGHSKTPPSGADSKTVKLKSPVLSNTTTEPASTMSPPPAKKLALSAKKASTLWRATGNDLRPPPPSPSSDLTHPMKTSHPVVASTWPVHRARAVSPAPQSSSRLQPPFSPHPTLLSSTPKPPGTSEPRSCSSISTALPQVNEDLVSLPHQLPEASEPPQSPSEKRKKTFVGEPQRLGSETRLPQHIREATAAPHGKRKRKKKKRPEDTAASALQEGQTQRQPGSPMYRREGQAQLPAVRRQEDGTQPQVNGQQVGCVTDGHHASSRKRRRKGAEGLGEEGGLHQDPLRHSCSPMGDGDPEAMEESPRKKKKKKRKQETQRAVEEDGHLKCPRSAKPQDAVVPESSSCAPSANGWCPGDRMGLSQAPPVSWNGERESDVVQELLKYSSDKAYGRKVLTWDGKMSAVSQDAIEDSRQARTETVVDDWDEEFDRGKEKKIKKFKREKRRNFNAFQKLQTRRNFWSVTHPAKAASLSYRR
Summary of the method: as §1

USP38 = target: T2, USP38 (UniProt Q8NB14)
T2 sequence (whole entry): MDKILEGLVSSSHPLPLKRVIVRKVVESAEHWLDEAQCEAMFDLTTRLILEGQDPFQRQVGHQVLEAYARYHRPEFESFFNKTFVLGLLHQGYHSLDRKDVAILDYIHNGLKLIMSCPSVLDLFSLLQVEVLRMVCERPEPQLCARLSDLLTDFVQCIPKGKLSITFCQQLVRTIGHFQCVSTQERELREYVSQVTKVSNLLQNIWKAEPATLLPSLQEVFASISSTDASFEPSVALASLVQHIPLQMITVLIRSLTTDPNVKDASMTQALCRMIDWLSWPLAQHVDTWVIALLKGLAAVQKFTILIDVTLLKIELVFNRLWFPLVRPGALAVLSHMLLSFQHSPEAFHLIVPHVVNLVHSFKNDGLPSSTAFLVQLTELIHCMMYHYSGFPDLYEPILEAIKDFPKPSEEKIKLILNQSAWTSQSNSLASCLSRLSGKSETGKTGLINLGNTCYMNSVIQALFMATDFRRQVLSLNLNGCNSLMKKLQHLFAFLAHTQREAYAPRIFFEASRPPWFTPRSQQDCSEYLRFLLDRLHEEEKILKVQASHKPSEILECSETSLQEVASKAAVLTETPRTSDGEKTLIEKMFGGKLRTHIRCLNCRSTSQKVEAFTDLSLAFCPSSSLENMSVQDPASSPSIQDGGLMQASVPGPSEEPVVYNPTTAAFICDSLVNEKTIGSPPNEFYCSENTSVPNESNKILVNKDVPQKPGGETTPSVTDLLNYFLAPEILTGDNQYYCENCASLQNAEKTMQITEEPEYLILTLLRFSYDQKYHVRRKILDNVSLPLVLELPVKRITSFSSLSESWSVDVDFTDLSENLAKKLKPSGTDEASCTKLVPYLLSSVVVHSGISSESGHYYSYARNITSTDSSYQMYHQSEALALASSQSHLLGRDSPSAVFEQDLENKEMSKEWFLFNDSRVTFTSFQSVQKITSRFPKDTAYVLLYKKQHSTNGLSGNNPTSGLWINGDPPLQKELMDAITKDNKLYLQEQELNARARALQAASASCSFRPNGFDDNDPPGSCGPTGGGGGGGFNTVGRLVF
Summary of the method: as §1

USP39 = target: T3, USP39 (UniProt Q53GS9)
T3 sequence (whole entry): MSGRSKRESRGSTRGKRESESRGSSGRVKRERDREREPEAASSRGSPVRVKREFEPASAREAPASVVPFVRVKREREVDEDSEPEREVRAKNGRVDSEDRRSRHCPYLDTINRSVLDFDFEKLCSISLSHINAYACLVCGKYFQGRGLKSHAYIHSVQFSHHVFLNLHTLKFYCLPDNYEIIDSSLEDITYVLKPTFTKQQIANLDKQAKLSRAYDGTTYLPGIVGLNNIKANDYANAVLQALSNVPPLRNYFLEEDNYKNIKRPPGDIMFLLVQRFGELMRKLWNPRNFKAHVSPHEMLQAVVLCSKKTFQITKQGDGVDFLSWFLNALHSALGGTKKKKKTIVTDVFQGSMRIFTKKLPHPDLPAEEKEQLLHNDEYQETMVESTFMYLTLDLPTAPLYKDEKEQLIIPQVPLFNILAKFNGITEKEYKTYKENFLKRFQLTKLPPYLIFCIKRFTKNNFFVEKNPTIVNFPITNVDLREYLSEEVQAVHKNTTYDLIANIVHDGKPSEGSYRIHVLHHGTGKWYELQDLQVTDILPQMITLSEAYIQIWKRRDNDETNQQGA
Summary of the method: as §1

USP4 = target: T4, USP4 (UniProt Q13107)
T4 sequence (whole entry): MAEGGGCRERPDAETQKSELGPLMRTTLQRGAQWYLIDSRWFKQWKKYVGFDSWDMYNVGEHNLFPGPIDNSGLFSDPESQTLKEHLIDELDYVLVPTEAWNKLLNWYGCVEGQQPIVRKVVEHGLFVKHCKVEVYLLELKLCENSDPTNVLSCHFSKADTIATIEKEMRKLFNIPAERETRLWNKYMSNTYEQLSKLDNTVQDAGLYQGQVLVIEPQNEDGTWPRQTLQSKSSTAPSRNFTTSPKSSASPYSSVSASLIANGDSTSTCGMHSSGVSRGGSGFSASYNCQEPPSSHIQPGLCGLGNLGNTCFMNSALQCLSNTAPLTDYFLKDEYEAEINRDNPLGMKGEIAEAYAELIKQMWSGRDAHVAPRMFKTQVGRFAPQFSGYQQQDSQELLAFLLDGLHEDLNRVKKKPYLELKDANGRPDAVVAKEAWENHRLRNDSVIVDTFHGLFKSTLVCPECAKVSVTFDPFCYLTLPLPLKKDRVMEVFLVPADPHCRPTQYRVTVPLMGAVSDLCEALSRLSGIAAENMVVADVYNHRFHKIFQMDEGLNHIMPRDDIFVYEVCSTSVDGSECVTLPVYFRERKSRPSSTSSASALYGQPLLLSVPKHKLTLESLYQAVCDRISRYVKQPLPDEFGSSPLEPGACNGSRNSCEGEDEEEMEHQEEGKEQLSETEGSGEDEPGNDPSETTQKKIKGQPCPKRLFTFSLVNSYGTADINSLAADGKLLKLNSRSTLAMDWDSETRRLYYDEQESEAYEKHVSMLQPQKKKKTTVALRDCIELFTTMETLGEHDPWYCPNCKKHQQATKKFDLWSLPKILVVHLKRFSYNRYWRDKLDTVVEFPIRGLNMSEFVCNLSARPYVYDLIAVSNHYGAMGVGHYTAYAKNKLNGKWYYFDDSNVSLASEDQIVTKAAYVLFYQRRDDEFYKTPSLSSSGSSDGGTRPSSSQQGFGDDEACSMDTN
Summary of the method: as §1

Measured: log2 ratio of Biotin-Ahx-Ub-VS probe labelling

Cc1n[nH]c2c1CN(C(=O)CCl)CC2
inactive: USP34 -0.404 | USP36 -0.284 | USP38 -0.715 | USP39 0.183 | USP4 -0.888
